Screening results (PubChem)
The list is not random: actives were taken first. Their share in the collection is about 3.5%.
FBA Mtb inh – Mtb FBA enzyme inhibitors, primary screen, biochemical, fluorescence, strain H37Rv | Fructose-bisphosphate aldolase (Mycobacterium tuberculosis (strain ATCC 25618 / H37Rv)), … | purified M. tuberculosis FBA, fluorescence read-out | inhibition, % at 1 µM | hit rate 2.3% among 360,000 | AID 588726, 2011; in the data active = inhibition above about 27%
Rv3671c inh – Rv3671c serine protease inhibitors, primary screen, biochemical, fluorescence polarization, M. tuberculosis H37Rv; hit rate 0.048% among 320,000; inhibition, % at 5.96 µM; in the data active = inhibition above about 38%;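 also: extracellular domain of Rv3671c used as enzyme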
Target sequence (P9WHR9 whole entry, looked up, the tested form may be a part): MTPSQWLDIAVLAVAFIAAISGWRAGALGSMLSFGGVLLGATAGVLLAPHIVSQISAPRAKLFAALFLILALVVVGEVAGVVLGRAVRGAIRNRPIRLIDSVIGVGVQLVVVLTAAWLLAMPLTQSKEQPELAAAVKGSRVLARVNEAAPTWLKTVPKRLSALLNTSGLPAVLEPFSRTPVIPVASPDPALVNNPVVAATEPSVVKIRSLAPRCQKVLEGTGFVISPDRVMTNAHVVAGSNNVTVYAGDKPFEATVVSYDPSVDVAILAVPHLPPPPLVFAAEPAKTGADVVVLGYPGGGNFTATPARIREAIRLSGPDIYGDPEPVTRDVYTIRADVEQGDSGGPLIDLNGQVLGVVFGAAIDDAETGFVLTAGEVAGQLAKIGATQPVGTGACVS
GDH-TPI counter – GDH-TPI coupling enzyme inhibitors, primary screen, artefact control for M. tuberculosis FBA inhibitor project, biochemical, absorbance, full deck. GDH-TPI coupled enzyme counterscreen, NADH absorbance. inhibition, % at 4.8 µM. hit rate 1.2% among 360,000. AID 588335, 2011; in the data active = inhibition above about 30%
Mtb bLac sens – beta-lactam sensitization of Mtb H37Rv, H37Rv | M. tuberculosis H37Rv growth with meropenem, percent inhibition | inhibition, % at 25 µM | hit rate 0.27% among 330,000 | AID 434955, 2010; call rule not given here;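 also: growth measured after seven days incubation then overnight dye step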
UGM FP inh – M. tuberculosis UGM enzyme inhibitors, primary screen, biochemical, fluorescence polarization, single point. UDP-galactopyranose mutase (Mycobacterium tuberculosis (strain ATCC 25618 / H37Rv)), …. purified UGM, fluorescence polarization probe displacement. inhibition, % at 10 µM. hit rate 0.06% among 320,000. AID 504406, 2011; in the data active = inhibition above about 10%, passing the limit was not always enough; inconclusive = no clear call, values can overlap the other calls
Numbers stand for hits; - = inactive; ? = inconclusive; . = no result shown; + = active, no number.

SMILES	FBA Mtb inh	Rv3671c inh	GDH-TPI counter	Mtb bLac sens	UGM FP inh
CCOc1ccc(/C=C/C(=O)Nc2ccc(C(N)=O)cc2)cc1OC	-	-	50.9	-	-
CCOCCCNC(=S)NCCNc1nc2ccc(C)cc2cc1C#N	-	-	-	-	-
Cc1ccc(NCC(=O)NNC2=NCCC2)c(C)c1	-	-	-	-	-
Cn1cncc1C#Cc1ccc2cc(C(C)(C)O)oc(=O)c2c1	-	-	30.8	-	-
O=C(O)CCC(=O)N1CCN(c2ccc(C(=O)c3ccc(F)cc3)cc2)CC1	-	-	38.3	-	-
O=C(N/N=C/c1ccc([N+](=O)[O-])o1)c1ccc(O)cc1	-	-	39.9	-	-
CCCN(CCC)CCCNC(=O)c1cc2c(-c3ccc(OC)c(OC)c3)nn(C)c2s1	-	-	-	-	-
COc1ccc(OC)c(/C=N\NC(=O)c2ccc(=O)n(C)c2)c1	-	-	-	-	-
COc1ccc2c(c1OC)C(=O)N(c1cccc(NC(C)=O)c1)C2	-	-	-	-	-
O=C(NCc1ccco1)c1ccc(=O)oc1	-	-	50	-	-
O=C(CN1CCCC1)NCC(=O)Nc1ccc(F)cc1	+	-	-	-	-
CCCCNC(=O)COC(=O)c1cc(C)oc1C	-	-	-	-	-
COc1cc(/C=N/NC(=O)c2ccc(NC(=O)C3CCCCC3)cc2)ccc1O	-	.	35	-	-
O=C(O)c1ccc(N/N=C/c2ccc(OC(=O)c3cccc(Cl)c3)cc2)cc1	-	-	31.4	-	-
CN1/C(=C/C(=O)C2CCC2)Sc2ccccc21	-	-	68	-	-
NC(=O)C1CCN(C(=O)c2cc(-c3ccc(Cl)s3)nc3ccccc23)CC1	127	-	34	-	-
Cc1ccc(NC(=O)/C(=C\c2ccc3c(c2)OCO3)NC(=O)c2ccco2)cc1	-	-	39.5	-	-
Cn1cncc1C#Cc1ccc2cc(C3(O)CCCCC3)oc(=O)c2c1	-	-	-	-	-
N#Cc1cnn2ccn(C3OC(CO)C(O)C3O)c12 (configuration not stated)	-	-	-	-	-
O=C(O)c1cccc(-c2ccc(/C=N/NC(=O)C3COc4ccccc4O3)o2)c1 (configuration not stated)	-	-	38	-	-
CCCc1[nH]n(-c2ccc([N+](=O)[O-])cc2)c(=O)c1C=NCCCn1ccnc1	-	-	32	-	-
Cc1oc2ccc(OC(C(=O)O)c3ccccc3)cc2c1C(=O)O (configuration not stated)	-	-	-	?	-
CCCCNC(=S)N/N=C/c1ccc(C)s1	-	-	63	-	-
CCOC(=O)c1nc2sc(C)c(C)c2c(=O)[nH]1	126.1	-	-	-	-
O=C(CS(=O)(=O)c1ccccc1)Nc1nc(-c2ccc(F)cc2)cs1	-	-	-	-	-
SMILES	FBA Mtb inh	Rv3671c inh	GDH-TPI counter	Mtb bLac sens	UGM FP inh
COc1ccc(/C(C)=N/Nc2ccc(C(=O)O)cc2)cc1OC	-	-	55.6	-	.
COc1ccc(-c2nnc(Nc3nc4c(OC)cccc4s3)o2)cc1	-	-	63	?	-
CCn1c(=S)sc2c(=O)n(-c3ccccc3)c(SCC(=O)NCc3ccco3)nc21	-	-	38.1	.	-
CC(/C=N/NC(=O)c1nnn(-c2nonc2N)c1CN(C)C)=C\c1ccco1	-	-	35	-	-
O=C(NCc1ccco1)c1cccc(-c2cncc3nccn23)c1	123	.	-	.	.
CN(C)c1ccc(NC2=C([N+](=O)[O-])CS(=O)(=O)C2)cc1	-	-	34.2	-	-
O=C(CCN1C(=O)S/C(=C\c2ccc(F)cc2)C1=O)Nc1ccc(C(=O)O)c(O)c1	-	-	42.9	-	-
CC(C)C(=O)c1ccc(O)c(O)c1	-	-	37.7	-	-
Cc1cccc(NC(=O)CCC(=O)N2CCOCC2)n1	-	-	-	-	-
O=c1c2ccccc2nc(/C=C/c2ccc(Br)cc2)n1CCO	-	-	35	-	-
Cn1nc(C(F)(F)F)c(-c2cccc(C(F)(F)F)c2)c1NC(=O)Nc1ccc(F)cc1	-	-	-	-	-
O=C(Oc1ccc([N+](=O)[O-])cc1)C1CC(=O)N(c2ccc3c(c2)OCCO3)C1 (configuration not stated)	-	-	-	-	-
COc1cc(OC)cc(C(=O)N[C@H](C(=O)Nc2nc(-c3ccc(F)c(F)c3)cs2)C(C)C)c1	-	-	-	-	-
Cc1ccc(S(=O)(=O)NCCC(=O)NCc2ccco2)cc1	-	-	-	-	-
Nc1nn(-c2ccccc2)c(N)c1N=Nc1ccccc1	-	-	34.2	-	-
Cc1ccc(NC2CCCN(C(=O)c3cn(C)c4ccccc34)C2)cc1C (configuration not stated)	-	-	-	-	-
N#C/C(=N/Nc1ccccc1F)C(=N)N1CCOCC1	-	-	32	-	-
CC(C)(O)c1ccccc1CC[C@@H](SCC1(CC(=O)O)CC1)c1cccc(/C=C/c2ccc3ccc(Cl)cc3n2)c1	-	-	31.4	-	-
Cc1c(OCC(=O)NC(Cc2ccc(Cl)cc2)C(=O)O)ccc2c(-c3ccccc3)cc(=O)oc12 (configuration not stated)	-	-	-	-	-
c1ccc(-c2ccc(-c3ccncn3)cc2)cc1	116.6	-	-	-	-
CCn1c(SCC(=O)NC2CCCCC2)nnc1-c1ccco1	-	-	-	-	-
Cc1cc2nc(-c3ccc(SCC(=O)Nc4ccc(S(=O)(=O)N5CCCC5)cc4)nc3)[nH]c2cc1C	-	-	38.3	-	-
Cc1cc(=O)oc2c3c(cc(OCC(=O)N4CCC(C(=O)O)CC4)c12)OC(C)(C)CC3	+	-	-	-	-
Cc1cc(NC(=O)c2ccc3nccnc3c2)ccc1Br	-	-	-	-	-
O=C(NCc1ccccc1)c1ccc(=O)oc1	-	-	104	-	-
SMILES	FBA Mtb inh	Rv3671c inh	GDH-TPI counter	Mtb bLac sens	UGM FP inh
CC(=O)N1CCc2cc(S(=O)(=O)NC(C(=O)NC(C)c3ccccc3)C(C)C)ccc21 (configuration not stated)	-	-	-	-	-
Oc1cc(-n2cccn2)c(O)cc1-n1cccn1	-	-	-	-	-
COCCCn1c(=NC(=O)c2ccncc2)c(C#N)cc2c(=O)n3cccc(C)c3nc21	+	-	-	-	?
COc1ccc(NC(=O)c2c(C)noc2C)cc1S(=O)(=O)N1CCCCC1	-	.	-	.	.
CCN(CCCNC(=O)c1c(C)cc(=O)oc1C)c1ccccc1	-	-	36.0	.	-
COc1ccc(N2CCN(C(=O)c3cn(Cc4ccccc4)nc3-c3cccnc3)CC2)cc1	-	-	-	-	-
COc1ccc(OC)c(/C=N/NC(=O)CCCC(=O)Nc2cccc(Br)c2)c1	59.7	-	-	-	-
COCCCNC(=S)NC(=O)c1ccc(C)cc1	-	-	-	-	-
CCn1cc(C(=O)Nc2cccc(C)c2)c(=O)c2ccc(C)nc21	.	-	.	-	-
Cc1cc(C(=O)NNS(=O)(=O)c2cccc(Cl)c2)nn1C(C)(C)C	-	-	-	-	-
Cc1ccccc1NC(=O)Cc1nc(COC(=O)c2cc([N+](=O)[O-])ccc2N)cs1	-	-	-	-	-
